The results in this text go back to PubChem BioAssay.

Where “and” joins values, the source holds several entries; their conditions need not be identical. Equal entries are not always repeated. Calls of active or inactive are those of the source.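 Rule for the calls, unless noted: active = compounds whose cell count with miR-34 switched on is under 0.7 times the count with it off; inactive = the rest.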

Assay [1] is described as follows: sensitizers of A549 cells to miR-34 induction, primary screen, imaging, A549 dox-inducible miR-34, nuclei and caspase counts (AID 1347080). Conditions: A549 miR-34 inducible, Hoechst nuclei count, 48 h.
Assay [2] in a line: inhibitors of Cryptococcus chitosan production, flow cytometry, Cibacron Brilliant Red staining (AID 1347148; call rule not given here;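 note: compound exposure lasted three days at 37 degrees C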). Conditions: Cryptococcus neoformans chitosan, stronger effect = lower value; at 10 µM unless noted. For orientation: A flow cytometer gives signals particle by particle.
The nature of assay [3]: circadian clock period modulators, cell-based, LOPAC library, luminescence reporter (AID 2774; call rule not given here;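 note: values are relative to mean of DMSO wells on each plate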). The following applies: circadian reporter cells, at 7 µM, actives lie on both sides.
The test system of assay [4] is Hepatitis C virus NS3 helicase. As to the kind of experiment: HCV NS3 helicase inhibitors, primary screen, biochemical, fluorescence polarization, LOPAC1280 library (AID 687035; in the data active = inhibition above about 37%). Conditions: Purified HCV NS3 helicase, Cy5-dT15 ssDNA binding fluorescence polarization; stronger effect = higher value; concentration not given here. A general note: Polarisation of emitted light reports the rotation of a fluorescent probe.

The nature of assay [5]: Cy5 fluorescence quenching or enhancement artefacts, artefact control for HCV NS3 helicase inhibitor project, biochemical, LOPAC1280 (AID 687037; call rule not given here). The following applies: Cy5-DNA-NS3h complex fluorescence interference counterscreen. A general note: The purpose of a counterscreen is to sort out artefacts and off-target activity.
Assay [6] is described as follows: phospholipid biosynthesis inhibitors in animal cells, primary screen, cell-based, LOPAC library, screen 4 (AID 1347384; call rule not given here). Conditions: phospholipid biosynthesis inhibition screen, at 10 µM.
Assay [7] in a line: viability rescue of complex I mutant cybrids, primary screen, cell-based, galactose medium, ATP luminescence (AID 1645843;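 active = z-score of at least 1.8 in each of two replicates, scored against plate mean and spread of sample wells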;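 note: positive z means more ATP and so rescue of galactose-driven cybrid death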). Conditions: complex I mutant cybrid cells, 72 h, stronger effect = higher value.
Assay [8] in a line: hESC survival regulators, cell-based (AID 493140; call rule not given here;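 note: cells exposed to compounds for four days before counting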). Conditions: human embryonic stem cell survival screen; stronger effect = higher value.
Assay [9] can be described thus: liver-stage malaria parasite growth inhibition, primary screen, cell-based, HepG2, luciferase luminescence, HepG2 viability (AID 624349; in the data active = parasite load remaining mostly below about 12%, no sharp cut-off; inactive = mostly above about 10%;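 note: 100% = mean of DMSO negative control wells on the same plate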). The following applies: P. berghei liver stage in HepG2, luciferase luminescence, concentration not given here; parasite load remaining: stronger effect = lower value; viability: measured here: HepG2 viability without parasites.
A short description of assay [10]: survival rescue of mitochondrial mutant cells in low glucose, primary screen, MELAS cybrids, Rieske KO mouse fibroblasts, CellTiter-Glo (AID 1508586;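 active = mean z-score across replicates of 1.96 or higher in either the MELAS or the Rieske mutant cell line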;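 note: z relative to plate mean and SD of compound and empty wells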).
The mark [11] stands for this setting: stronger effect = lower value, cell number ratio, induced over uninduced.
Where [12] appears, read: measured here: relative caspase fold change +Dox/-Dox.
Setting [13] is: measured here: total cells with miR-34 induction, stronger effect = lower value.
[14] abbreviates: measured here: total cells without miR-34 induction.
The mark [15] stands for this setting: MELAS cybrid survival, CellTiter-Glo 48 h, stronger effect = higher value.
[16] abbreviates: Rieske KO mouse fibroblast survival, CellTiter-Glo 72 h.

Take `O=C(CCCCc1ccccc1)C(F)(F)C(F)(F)F`: the fold change in [1] (setting [11]) was 0.952 (inactive); in assay [1] (setting [12]), 1.77. Also, the results for the cell count in assay [1] (setting [13]) and in [1] (setting [14]) were 5980 and 6280, respectively.

Take `CCCCC[C@H](O)/C=C/[C@H]1CC[C@H](O)[C@@H]1C/C=C\CCCC(=O)O`: the fold change is 0.956 (inactive) in [1] (setting [11]) and 1.76 in assay [1] (setting [12]). Also, the cell count amounted to 6120 in [1] (setting [13]) and 6400 in assay [1] (setting [14]).

On to `CCCCC[C@H](O)/C=C/[C@H]1C2CC(CO2)[C@@H]1C/C=C\CCCC(=O)O` (stereo partly drawn), for which the fold change was 0.956 (inactive) in [1] (setting [11]) and 0.835 in assay [1] (setting [12]). For the same compound, the cell count in [1] (setting [13]) worked out at 5400; in assay [1] (setting [14]), 5650.

Take `CCCCCCCCCCCCCCCC(=O)NC(CO)CO`: the fold change is 0.966 (inactive) in assay [1] (setting [11]) and 0.974 in assay [1] (setting [12]). Also, the cell count in [1] (setting [13]) stood at 5260; in assay [1] (setting [14]), 5440.

Consider `COc1ccc(/C=C/C(=O)CC(=O)/C=C/c2cccc(O)c2OC)cc1O`, for which the fold change was 0.925 (inactive) in assay [1] (setting [11]) and 1.39 in assay [1] (setting [12]). In addition, the cell count was found to be 3510 in assay [1] (setting [13]) and 3790 in assay [1] (setting [14]).

With `c1ccc2c(NCCCCCCCNc3c4c(nc5ccccc35)CCCC4)c3c(nc2c1)CCCC3`, the fold change in assay [1] (setting [11]) was 1.06 (inactive); in assay [1] (setting [12]) it was 0.663. For the same compound, the cell count in assay [1] (setting [13]) turned out to be 4480; in assay [1] (setting [14]) it was 4230.

As for `CC(C)OC(=O)CCC/C=C\C[C@@H]1[C@@H](/C=C/C(=O)COc2cccc(C(F)(F)F)c2)[C@H](O)C[C@@H]1O`, the fold change in [1] (setting [11]) is 0.979 (inactive); in [1] (setting [12]), 1.05. For the same compound, the figures for the cell count in assay [1] (setting [13]) and in [1] (setting [14]) were 6150 and 6280, respectively.

Turning to `CCCCC[C@H](O)/C=C/[C@@H]1[C@H]2C/C(=C\CCCC(=O)O)C[C@H]2C[C@H]1O`, the fold change was 0.922 (inactive) in assay [1] (setting [11]) and 1.13 in assay [1] (setting [12]). In addition, the cell count worked out at 6140 in [1] (setting [13]) and 6660 in assay [1] (setting [14]).

`CC\C=C/C=C/C=C/C=C\CCCCCCCC(=O)O`: the fold change in assay [1] (setting [11]) was 0.875 (inactive); in assay [1] (setting [12]), 0.385. Moreover, the cell count in assay [1] (setting [13]) worked out at 4740; in assay [1] (setting [14]) it was 5410.

`COc1cc([C@@H]2OC[C@@H](c3cc(OC)c(OC)c(OC)c3)O2)cc(OC)c1OC`: the figures for the fold change in assay [1] (setting [11]) and in [1] (setting [12]) were 0.96 (inactive) and 0.869, respectively. Also, the cell count in assay [1] (setting [13]) was found to be 5040; in assay [1] (setting [14]), 5250.

In the case of `CC(C)CCOc1ccc(NC(=S)Nc2ccc(OCCC(C)C)cc2)cc1`, the fold change in [1] (setting [11]) was 0.881 (inactive); in assay [1] (setting [12]), 0.401. The cell count in assay [1] (setting [13]) was found to be 4560; in [1] (setting [14]), 5170.

Regarding `CCCCC[C@H](O)/C=C/[C@H]1CC[C@H](O)[C@@H]1CCCCCCC(=O)O`, the fold change in [1] (setting [11]) was 0.966 (inactive); in assay [1] (setting [12]), 1.33. The figures for the cell count in assay [1] (setting [13]) and in assay [1] (setting [14]) were 6200 and 6420, respectively.

Consider `CC(=O)O[C@@]12CO[C@@H]1C[C@H](O)[C@@]1(C)C(=O)[C@H](OC(=O)O)C3=C(C)[C@@H](OC(=O)[C@H](O)[C@@H](NC(=O)c4ccccc4)c4ccccc4)C[C@@](O)([C@@H](OC(=O)c4ccccc4)C12)C3(C)C` (stereo partly drawn), for which the fold change in assay [1] (setting [11]) was 1.13 (inactive); in assay [1] (setting [12]), 0.603. In addition, the cell count was 1340 in assay [1] (setting [13]) and 1180 in assay [1] (setting [14]).

For the compound `O=C(O)CCC/C=C\C[C@@H]1[C@@H](/C=C/C(=O)CCc2ccccc2)[C@H](O)C[C@@H]1O`, the fold change is 0.902 (inactive) in assay [1] (setting [11]) and 1.59 in assay [1] (setting [12]). In addition, the cell count turned out to be 5390 in assay [1] (setting [13]) and 5980 in [1] (setting [14]).

For the compound `Cc1ccccc1C#Cc1ccc(CCC(=O)O)cc1`, the fold change was 1.11 (inactive) in assay [1] (setting [11]) and 1.21 in assay [1] (setting [12]). For the same compound, the cell count in assay [1] (setting [13]) is 6610; in [1] (setting [14]), 5930.

`O=C(O)CCC/C=C\C[C@H]1[C@@H](/C=C/[C@@H](O)CCc2ccccc2)[C@H](O)C[C@@H]1O`: the fold change in assay [1] (setting [11]) was 0.9 (inactive); in assay [1] (setting [12]), 0.837. Also, the cell count was 5490 in assay [1] (setting [13]) and 6100 in [1] (setting [14]).

With `O=C1C(Nc2ccccc2)=CC(=O)c2ncccc21`, the fold change in [1] (setting [11]) was 0.735 (inactive) and 0.883 (inactive); in assay [1] (setting [12]), 1.99 and 0.965. Also, the cell count was 1070 and 904 in [1] (setting [13]); 1450 and 1020 in [1] (setting [14]). Also, the fold fluorescence in [2] is 7.9 [at 199.8 µM] (inactive).

For the compound `C[C@@]1(C2CCCC2)Cc2cc(OCC(=O)O)c(Cl)c(Cl)c2C1=O`, in [3], the period change was 0.04 h (inactive). In addition, the inhibition in [4] is -6% (inactive). In addition, the fluorescence ratio (interference) in assay [5] was 1 (inactive). In addition, the fold change is 1.13 (inactive) and 0.909 (inactive) in assay [1] (setting [11]); 0.91 and 1.29 in assay [1] (setting [12]). Moreover, the cell count in assay [1] (setting [13]) was 11200 and 5500; in assay [1] (setting [14]) it was 9900 and 6050. Besides, the fold fluorescence in assay [2] is 4.41 [at 140 µM] (inactive). Further, in [6], the result was inactive. For the same compound, the z-score in assay [7] was 0.845 (inactive).

Regarding `CCCCC/C=C\C/C=C\CCCCCCCC(=O)O`, in [8], the survival was 55.7 (inactive). Moreover, the fold change in assay [1] (setting [11]) is 0.973 (inactive) and 1.02 (inactive); in [1] (setting [12]), 1.17 and 0.947. In addition, the cell count was 6220 and 5980 in [1] (setting [13]); 6400 and 5840 in assay [1] (setting [14]). For the same compound, the fold fluorescence in [2] was 4.86 (inactive).

With `CC[N+](C)(CC)CCC[n+]1c(-c2ccccc2)c2cc(N)ccc2c2ccc(N)cc21`, the survival in [8] was 5.17 (inactive). The parasite load remaining in assay [9] was 62.2% (inactive). The viability in [9] worked out at 92.5%. Besides, the fold change in [1] (setting [11]) was 0.82 (inactive) and 0.917 (inactive); in [1] (setting [12]) it was 1.46 and 1.13. Besides, the cell count is 7160 and 5250 in [1] (setting [13]); 8730 and 5720 in assay [1] (setting [14]). The fold fluorescence in assay [2] was 8.39 [at 120.6 µM] (inactive). For the same compound, the results for the z-score in [10] (setting [15]) and in assay [10] (setting [16]) were -0.661 (inactive) and 1.71, respectively.

`CCCCCCCCCCCCC/C=C/[C@@H](O)[C@H](CO)NC(=O)CCCCCCC`: the survival in assay [8] is 77.3 (inactive). The fold change in [1] (setting [11]) is 0.885 (inactive) and 1 (inactive); in assay [1] (setting [12]), 2.05 and 0.909. Besides, the cell count is 5260 and 5480 in [1] (setting [13]); 5940 and 5480 in assay [1] (setting [14]). Moreover, in assay [2], the fold fluorescence was 4.66 (inactive).

With `O=c1oc(Cl)c(Cl)c2ccccc12`, the period change in [3] was -0.015 h (inactive). Moreover, the inhibition in assay [4] is -3% (inactive). Further, in assay [5], the fluorescence ratio (interference) is 1 (inactive). Besides, the fold change in assay [1] (setting [11]) was 1.11 (inactive) and 1.06 (inactive); in assay [1] (setting [12]), 1.14 and 0.927. For the same compound, the cell count is 6300 and 1380 in assay [1] (setting [13]); 5680 and 1300 in [1] (setting [14]). Besides, the fold fluorescence in assay [2] was 6.4 [at 232.5 µM] (inactive). The compound was called inactive in assay [6]. Besides, the z-score in assay [7] was -1.02 (inactive).

On to `CC(=O)OCOC(=O)CN(CC(=O)OCOC(C)=O)c1ccccc1OCCOc1ccccc1N(CC(=O)OCOC(C)=O)CC(=O)OCOC(C)=O`, for which the fold change in assay [1] (setting [11]) was 1.04 (inactive) and 0.871 (inactive); in assay [1] (setting [12]), 1.07 and 0.533. The cell count was 2560 and 5870 in assay [1] (setting [13]); 2460 and 6740 in assay [1] (setting [14]). Besides, in [2], the fold fluorescence is 5.04 [at 65.4 µM] (inactive). The z-score was -0.31 (inactive) in assay [10] (setting [15]) and 0.894 in assay [10] (setting [16]).

As for `O=c1[nH]c2cc(C(F)(F)F)ccc2n1-c1cc(C(F)(F)F)ccc1O`, in assay [3], the period change was -0.3 h (inactive). Moreover, the inhibition in assay [4] is -6% (inactive). Further, the fluorescence ratio (interference) in assay [5] is 0.9 (inactive). The fold change in assay [1] (setting [11]) was 0.996 (inactive) and 0.985 (inactive); in assay [1] (setting [12]), 0.925 and 0.952. The cell count in assay [1] (setting [13]) is 9130 and 5130; in [1] (setting [14]), 9180 and 5210. In addition, in assay [2], the fold fluorescence is 3.32 [at 138 µM] (inactive). Besides, in [6], the compound was classed as inactive. Besides, the z-score in assay [7] was 0.585 (inactive).

In general, inhibition refers to the relative decrease from the control value, in per cent. As a reminder, the viability is the share of living cells, or the viability signal relative to a control.
